Reference: PubChem BioAssay AID1508600 (Functional Genomics Laboratory (NCATS/FGL), 2020)
In all, about 53,000 sequences went through this assay and about 3,700 (7%) were called active. The full list was thinned out, with actives kept by preference. Unmarked numbers belong to inactive results.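 Rule for the calls: active = gene knockdowns whose robust z-score for IL-1 alpha signal is at least 2 or at most -2, so actives lie on both sides; inactive = the rest.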

Assay: Components of the Cytosolic LPS Sensing Pathway: Gene Identification via Genome-wide siRNA Screen;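 note: robust z of the log signal after scaling to non-targeting control siRNA wells of the plate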
Settings: RAW264.7 macrophages, IL-1a HTRF, actives lie on both sides, screened at 100 nM (by protocol), cells primed 5 h with Pam3CSK4 first
Outline: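 Supernatant IL-1a by HTRF from RAW264.7 cells primed with Pam3CSK4 (5 hours) and transfected with LipidA (24 hour) after 48h siRNA knockdown at 100 nM; cell viability checked with CellTiter-Glo.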

Row | Sequence | z-score
1 | GGAGACCCUGGUGAGAAGATT against Emid1 | 0.26
2 | GGCAAAUUAUUAGUACAGUTT against Gabpa | 1.41
3 | GCAACAGUUGGUCUAAAAUTT against Psma1 | -2.11 (active)
4 | GGUAUUGGUCCAAUUUUUCTT against Gng7 | 0.187
5 | GGCUGCUCAAAAAGAACAUTT against Kif21b | 0.645
6 | GGCAAGGCUACUACUUGCATT against Fgf14 | -0.117
7 | GUCACAGAAAGCUUAGUCCTT against Olfr427 | -2.93 (active)
8 | GGUGAAGACAGAAUUUCCGTT against 1700128F08Rik | -1.01
9 | GGAAGUUUGUAGAGUAUGUTT against Xylt1 | -0.187
10 | GGCUGCUUAACCUUGAUAATT against Lrrd1 | 0.529
11 | GGUUCCAUGAGAAAAGGUUTT against F2r | -1.45
12 | GCUCUACAUGAAAACACUGTT against Gpat4 | -0.28
13 | GGUGAUUUAGUUGUGUAAATT against Calcr | 0.294
14 | CGAAGAAUGACGAUGAUAUTT against Ppp4r3a | -2.41 (active)
15 | GCUUCACAUGAAGCAACCUTT against Fam149b | -0.102
16 | GGAUUACAGGCAUUUGGUUTT against Hmgn1 | 3.01 (active)
17 | CCCUACACGCAGGAGUUUUTT against Gtf3c1 | -0.23
18 | GCUACCUUCAGACAAGCACTT against Prss32 | -0.877
19 | CGGAGUGAAACUACUCAUUTT against Ckb | -0.773
20 | GCUUUCCGGAAUACGAGCUTT against Snapc3 | -0.638
21 | GGAACACAAAGGUAAGAAATT against Raf1 | 0.0798
22 | CGAUUGCUAAGGUGUUUGATT against Sfmbt1 | -0.45

Row | Sequence | z-score
23 | GGUCCUGAAGAUACAUAUUTT against Taf2 | -2.42 (active)
24 | AACAGAUCUUCUCUGGUCCTT against Klra15 | -2.47 (active)
25 | GGGAUUUUAUCAUACAAACTT against Ppil4 | 0.774
26 | GGUCCAAUUACUGAAGGUUTT against Spaca7 | 2.09 (active)
27 | GCAGAUGUACUCUAAGGGUTT against Adam23 | 1.17
28 | GGCCAGAAGAUCUUCACCATT against Furin | 0.449
29 | GGCAUGAAGUUUGAAGCCATT against Cnnm2 | -2.47 (active)
30 | GGAUGUUCUUGCUCAUGUGTT against Fam149b | 0.605
31 | GGCCUUUUUUCUAUAUCUATT against Galnt3 | -0.637
32 | GGGAAAGUAAUUGAUAAACTT against Mtrr | 0.59
33 | GGCAAAUUCUGGAUCUGCUTT against Marf1 | -0.267
34 | CCAGUCAAAUAUCCAUUAGTT against Scgb2b26 | -2.28 (active)
35 | GACCUUCGACACCGACAAATT against Rtl8c | 3.29 (active)
36 | GGGAAAGAUAAAUGUUUCCTT against Gucy1b1 | 1.89
37 | GCCUUGGUACACUAAACUCTT against Rhcg | -0.426
38 | GGGCCUAUGUGCUUUAUAUTT against Usp8 | -0.0584
39 | GCACAAAAUUCACUGUUAGTT against Olfr112 | 0.965
40 | GCUCAUUCGUCCUCACAGUTT against Olfr312 | -1.11
41 | GGUUAAGGAUGCUCAAGUATT against Krt20 | -0.187
42 | GGCCUAAGCAAGUUGCGCATT against Fbxl8 | 1.5
43 | GGUUUUGGUUUUGUGGAAUTT against Srsf5 | 1.45
44 | GCUGCCUAUGGCUUCUUCCTT against Tmem160 | -1.37

Row | Sequence | z-score
45 | GGGCUGAAGUGAAAACAGCTT against Mmp8 | -0.523
46 | CCUUUGAAAAAGCUUGCCATT against Tor1aip2 | 0.0385
47 | CCUACUCAAAUGAAGUUGUTT against Cdk17 | -0.384
48 | GGCCUAUGUCAGCACUUUATT against Eif3f | -0.113
49 | GCGGUAUGGGAAGCUAAAGTT against Rhbdf1 | 0.617
50 | GCCUAUCGAAAAGUCUUGGTT against Adcyap1 | 0.875
51 | CGUGCCAGACCUAUAGCUUTT against Mlxip | -0.226
52 | GGGUUAUGGCUGGAAUCUGTT against Slc12a9 | -1.52
53 | GCCCAAGCAGUUCAUUCAUTT against Epc2 | 0.665
54 | GGCAGCUUCAGGAACCAAUTT against Krt5 | -2 (active)
55 | GGUCCCAACGAAGAAACCATT against Cd55 | 0.475
56 | GGUGAUGCUUCUUGGAGACTT against Rab37 | -0.59
57 | GCACCUGACAGAUACUUCCTT against Ints4 | -2.1 (active)
58 | CGUGUGUUCCGGAAACAGATT against Tnfrsf11b | -0.188
59 | GGAAACAUCUUGUUGAAGATT against BC106179 | 0.361
60 | GGGAAAGAUUCAUGUUACUTT against Mug2 | -0.804
61 | CCCGAAUCUCAGCGUAGAATT against Gm5617 | -0.853
62 | GCGACACCACUGAUGACGATT against Gga2 | -0.473
63 | GAUCUUUCGACACAUCACCTT against Cyp4a12a | -2.02 (active)
64 | GGUUGACACUCUGAGGGAATT against Pld2 | -0.175
65 | GGAUGUCUACUGGAAUGUUTT against Pigv | -1.16
66 | GCAGAUACCAUGAUACAGUTT against Med20 | -0.154

Row | Sequence | z-score
67 | GGUAGAGCUGCACUUUGGATT against Hddc3 | -1.43
68 | GGCUUUUGACUUUACCCUATT against Acy3 | -1.3
69 | GGGAAGCAACAUGAUUAAATT against Kat7 | 0.669
70 | CCCAGUGGUUUUAAAGCAUTT against Commd3 | -1.64
71 | GGAGCUUGAUUCGAAGCCUTT against Bik | -0.364
72 | GCCAAAGUCUUGCUAUGUGTT against Uba7 | -0.481
73 | CGUAUUCUGGUAGUGAAGGTT against Olfr1384 | -2.3 (active)
74 | GGGUGCAGUGGAGUCUAUUTT against Smc1a | -1.31
75 | GCUUUCUGGGUAACAUAGGTT against Ubqln3 | -1.46
76 | GGCGCAAGUUUGAUUUUGATT against Gigyf1 | 1.23
77 | GCCUAAAAAGAGUGGGUCATT against Mllt1 | -2.73 (active)
78 | GCGCGACCUUCGAAUGUAATT against Rnf5 | -0.834
79 | CCAGUGUUUGACUUGACCATT against Dpysl3 | 0.228
80 | CCUUAUGUCCCUAAGGCUATT against Mbd3 | -0.109
81 | GGGAACCUUACUGUGUUAUTT against Gpr85 | 0.477
82 | GGACUUUGUCAACCAUGUCTT against Fbxl5 | -0.0144
83 | GGCCGUUCAUUUCCUCAUCTT against Galr2 | -0.359
84 | CCUAUACAUGCUACUGAACTT against Itga9 | -0.723
85 | GCUAGACCAGAAGAAAGUATT against Gid8 | -1.65
86 | CCCUCCGAAAAUUUUUCUGTT against Defb14 | -0.363
87 | GCCUACAGGAGUGAGAUAATT against Arhgap33os | -1.36
88 | GCAGAUCAUUCCCGUGUUGTT against P2ry14 | 0.565

Row | Sequence | z-score
89 | GGAAGACAAAGAUUCUAGUTT against Abcc1 | -1.06
90 | GGUACCAGGUAUCUUCAUUTT against Pard6g | 2.95 (active)
91 | CCAUAUCCCUGUGGAAAAGTT against Manf | -0.322
92 | GGGUGUGACGAUUCUCACCTT against Olfr800 | 0.705
93 | GGUCAGUAUCAGAAUGAUCTT against Rft1 | -0.831
94 | GCGGCAAGAUUAAUAAGUCTT against Mpzl1 | 0.798
95 | AACUUUCUCAUUCUUACUGTT against Olfr961 | -1.22
96 | GGAGCAUCUAUGAUUACAATT against Iqcg | 3.24 (active)
97 | GGACAAGCUGAAGACGCACTT against Zfp64 | 3.03 (active)
98 | GCUAUUGGGUAGAUUGAUATT against Baat | 0.251
99 | CGGCAAAUUCGUGAAAAGGTT against Olfr575 | 0.118
100 | GGAUGAUCGCUUUUGCUAUTT against Caly | 2.02 (active)
101 | GGUAGUGGACAGUUUUGACTT against Mrpl55 | 0.675
102 | GACACCUACUUCAUUGGCCTT against Olfr1245 | -1.23
103 | GCACCCUACCUGCUAAUGUTT against Slitrk1 | 3.59 (active)
104 | GCACAUCGGCCUUAAGUCATT against Supt4a | -0.833
105 | GGUCGUGUACAAGUACAUATT against Mrps24 | 2.24 (active)
106 | GGCAGUUAUUUCUAUCUUATT against 1700018F24Rik | 0.683
107 | GGCAGCUUAGCUGUUCGUCTT against Socs4 | -0.664
108 | CCAUAUUGAAACCUCAUUUTT against Fam126a | -2.33 (active)
